Here are results for 35 molecules from PubChem BioAssay.

This test in a line: JC-1 mitochondrial potential readout, lung cancer cells – cell-based, A549, JC-1 fluorescence, basal, 24 h, 100 nL, profiling panel (AID 1138).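 Also: A549 lung adenocarcinoma cells under basal conditions with no added stimulus; test concentration not given here.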 As to conditions: higher = more signal.
Regarding `COCCCNC(=O)[C@@]1(Cc2ccccc2N=[N+]=[N-])N=C(c2ccc(OCCCO)cc2)O[C@H]1c1ccccc1N=[N+]=[N-]`, the z-score is 0.332.

On to `Cc1ccc(S[C@]2(C(=O)NC(C)C)CC(=O)N(Cc3ccccc3Cl)[C@@H]2c2ccc(CO)cc2I)cc1`, for which the z-score is 0.905. The molecule `CC(C)c1ccc(NN2C(C(O)c3cc(C(F)(F)F)cc(C(F)(F)F)c3)C=CC3C(=O)N(c4ccccc4)C(=O)C32)cc1` (stereo not given) showed a z-score of -0.731. With `CCOC(=O)[C@H]1C/C=C/C[C@H](C(=O)OCC)C(=O)O[C@H]2[C@@H](OC)O[C@H](CO)[C@@H](OC(=O)Nc3cccc(F)c3)[C@@H]2OC1=O` the figure was -2.01; with `C=CCC(OC(C)=O)[C@@H]1[C@@H](N(Cc2ccc(-c3cccc(C(F)(F)F)c3)o2)C(=O)c2ccc(-c3ccccc3)cc2)c2cc(OCCCO)ccc2N1C(=O)c1ccc(-c2ccccc2)cc1` (stereo not given in full), 0.872. Take `O=C1O[C@H](c2ccccc2)[C@H](c2ccccc2)N2[C@H]1[C@@H](C(=O)NC[C@H](O)c1ccccc1)[C@]1(C(=O)Nc3ccccc31)[C@H]2c1ccc(OCCO)cc1`: the z-score is -0.253. The molecule `C=CCOC(=O)[C@H]1[C@@H]2C(=O)O[C@@H](c3ccccc3)[C@@H](c3ccccc3)N2[C@@H](c2ccc(OCCOC(=O)[C@H]3C[C@H]4C(=O)N5CCC[C@H]5C(=O)N4[C@H]3c3ccc(O)cc3)cc2)[C@]12C(=O)Nc1ccc(I)cc12` gave a z-score of -0.87. To `O=C1NC(=O)C2C1C=CC(C(O)Cc1ccccc1)N2Nc1ccc(Cl)cc1Cl` (stereo not given) belongs 2.92; to `CN(C)C(=O)[C@]1(Cc2ccccc2N=[N+]=[N-])N=C(c2ccc(OCCCO)cc2)O[C@@H]1c1ccccc1`, 1.71. With `COCCOC(=O)N1C(=O)[C@@]2(c3cc(C#CC4=CCCCC4)ccc31)[C@H](C(=O)Nc1nc3ccccc3s1)[C@H]1C(=O)O[C@H](c3ccccc3)[C@H](c3ccccc3)N1[C@@H]2c1ccc(OCCO)cc1` the figure was -1.99. With `C=CC[C@@]1(C(N)=O)N=C(c2ccc(OCCCO)cc2)O[C@@H]1c1ccccc1CN=[N+]=[N-]` the figure was -0.95. The molecule `C#CCN(CC1=CCCCC1)[C@H](c1ccccc1Br)[C@@H](O)Cc1ccccc1` had a z-score of -1.27.

In turn, `COc1ccc(C(=O)Nc2ccc(CN3C(=O)[C@@]4(O[C@@H](CCO)[C@H]([Si](C)(C)c5ccc(OC)cc5)[C@H]4C)c4ccccc43)cc2)cc1` came in with a z-score of -1.49.

`COC(=O)[C@@]1(Cc2ccc(F)cc2)[C@H]2c3cc(C(=O)N(C)C)n(CC4CC4)c3C[C@H]2CN1C(=O)c1ccccc1`: the z-score came out at 0.524. With `O=C(NCc1ccc(F)cc1)[C@H]1C[C@H]2C(=O)N[C@@H](Cc3ccccc3)C(=O)N2[C@H]1c1ccc(O)cc1` the figure was 0.574. With `COc1ccc(C(=O)Nc2ccc(CN3C(=O)[C@@]4(O[C@@H](CC(=O)N5CCC[C@H]5CO)[C@H]([Si](C)(C)c5ccc(OC)cc5)[C@H]4C)c4ccccc43)cc2)cc1`, the z-score was determined as 3.25. The molecule `CN(C)CCCNC(=O)[C@@]1(c2ccc([N+](=O)[O-])cc2)CC(=O)N(C2CCCCC2)[C@@H]1c1ccc(CO)cc1` had a z-score of 1.22. With `C=CCN1C(=O)[C@@]2(O[C@@H](CCO)[C@H]([Si](C)(C)c3ccc(OC)cc3)[C@H]2C)c2cc(NC(=O)c3ccc(OC)cc3)ccc21` the figure was 2.81; with `C=C(CCCC)/C(=C/C[C@@H](OC(C)=O)c1ccccc1OCCO)c1cnc2ccccc2c1`, 0.222; with `COC(=O)[C@@]1(Cc2ccc(OC)cc2)[C@H]2c3cc(C(=O)N(C)C)n(Cc4cccc5ccccc45)c3C[C@H]2CN1C(=O)c1ccccc1`, -0.78.

`CC(=O)NCCCC[C@@H]1NC(=O)[C@@H]2C[C@H](C(=O)NCCCCCCNC(=O)CS)[C@H](c3cccc(OCCO)c3)N2C1=O` yielded a z-score of 0.488. `COCCOC(=O)N1C(=O)[C@@]2(c3cc(C#CCNC(N)=O)ccc31)[C@H](C(=O)NC[C@H](O)c1ccccc1)[C@H]1C(=O)O[C@H](c3ccccc3)[C@H](c3ccccc3)N1[C@@H]2c1ccccc1OCCO` had a z-score of -1.08. In the case of `COC(=O)[C@@]1(Cc2ccc(OC)cc2)[C@H]2c3cc(C(=O)N4CCCC4)n(Cc4ccccc4)c3C[C@H]2CN1C(=O)c1ccccc1`, the z-score is 0.581. The molecule `C=C(CCCC)C(=O)CC[C@@H](OC(=O)c1cccnc1)c1ccc(CO)o1` returned a z-score of -0.627.

With `COc1ccc(C(=O)O[C@H]2CC[C@]3(C)C4=C(CCC3C2(C)C)[C@]2(C)CC[C@H]([C@H](C)CCCC(C)C)[C@@]2(C)CC4)cc1` (stereo not given in full), the z-score was 1.41. With `[N-]=[N+]=NCc1ccccc1[C@@H]1OC(c2ccc(OCCCO)cc2)=N[C@]1(Cc1ccccc1N=[N+]=[N-])C(=O)N1CCOCC1` the figure was 1.28; with `COc1ccc([Si](C)(C)[C@@H]2[C@@H](CC(=O)N3Cc4ccccc4C[C@H]3CO)O[C@]3(C(=O)N(C)c4c(Br)cc(C)cc43)[C@H]2C)cc1`, 0.595. `C=CC[C@@]1(C(=O)NCc2ccccc2)N=C(c2ccc(OCCCO)cc2)O[C@@H]1c1ccccc1N=[N+]=[N-]`: the z-score is 0.444.

Take `CC(CO)N1C(=O)[C@@H]2C3C(=O)OCCC/C=C\[C@H]3OC23C=CCN(c2ccc4ccccc4c2)C(=O)[C@@H]13` (stereo not given in full): the z-score came out at 0.45. On to `C=CCOC(=O)[C@@H]1[C@H]2C(=O)O[C@H](c3ccccc3)[C@H](c3ccccc3)N2[C@H](c2ccc(OCCOC(=O)[C@@H]3C[C@@H]4C(=O)N[C@@H](CCCC[N+](C)(C)C)C(=O)N4[C@@H]3c3cccc(OCCO)c3)cc2)[C@@]12C(=O)Nc1ccc(I)cc12`, for which the z-score is -1.2. `CCOC(=O)C[C@H]1[C@H](OC(=O)Cc2ccc3c(c2)OCO3)[C@@H](NC(=O)c2ccc3ccccc3c2)c2cc(OCCCO)ccc2N1C(=O)c1ccccc1` came in with a z-score of 1.84.

Molecule `[N-]=[N+]=Nc1ccccc1C[C@]1(C(N)=O)N=C(c2ccc(OCCCO)cc2)O[C@H]1c1ccccc1` came in with a z-score of 0.518. With `COC(=O)C=C(CC(O)c1cccc(Cl)c1)OC` (stereo not given) the figure was -0.252; with `Cc1ccc(C(C)CC(O)C2C=CC3C(=O)N(c4ccccc4)C(=O)C3N2Nc2ccc([N+](=O)[O-])cc2)o1` (stereo not given), -0.828; with `[N-]=[N+]=Nc1ccccc1C[C@]1(C(=O)NCC(O)CO)N=C(c2ccc(OCCCO)cc2)O[C@H]1c1ccccc1N=[N+]=[N-]` (stereo not given in full), 0.0494.
